Compounds with a hit are over-represented: about 9.2% of the library has one in this group of screens.
SMN2 splice up – qHTS Assay for Enhancers of SMN2 Splice Variant Expression; HEK293 SMN2-luciferase splicing reporter, luminescence, 30-36 h; Potency, µM (series often up to 46.1 µM), most hits filed as activators; hit rate 2.8% among 210,000; AID 1458, 2008; note: nearly all actives have a fitted effect of over 55% in size
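qHTS luciferase splicing reporter: luminescence rises when SMN2 exon 7 is included in transfected HEK293 cells. Compound exposure lasted 30-36 h at 37C, with 4.5 mM final sodium butyrate as control, followed by a ONE-Glo read.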
ELG1 DNA repair – qHTS screen for small molecules that inhibit ELG1-dependent DNA repair in human embryonic kidney (HEK293T) cells expressing luciferase-tagged ELG1; Potency, µM (titrated, usually from 46.1 µM), actives largely listed as inhibitors; hit rate 2.3% among 330,000; HEK293T ELG1-luciferase reporter, luminescence, 16 h; DNA damage induced by 5-fluorouridine; note: nearly all actives have a fitted effect of over 55% in size
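Luminescence from the luciferase reporter, measured 30 min after ONE-Glo reagent at room temperature, was the read-out. Beforehand, 2,000 cells per well were exposed for 16 hr at 37 °C to 5-fluorouridine together with compound or vehicle.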
ELG1 genotoxic – qHTS screen for small molecules that induce genotoxicity in human embryonic kidney (HEK293T) cells expressing luciferase-tagged ELG1; HEK293T ELG1-luciferase reporter, luminescence, 16 h; AID 504466, 2011; Potency, µM (series often up to 46 µM), usual class: activators; hit rate 1.3% among 330,000; note: nearly all actives have a fitted effect of over 60% in size
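Genotoxic stress is detected as increased luminescence from luciferase-tagged ELG1 in HEK293T cells, measured with ONE-Glo after a 16 hr treatment at 37 °C.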
FLuc modulator – qHTS profiling assay for firefly luciferase inhibitor/activator using purifed enzyme and Km concentrations of substrates (counterscreen for miR-21 project) | Luciferin 4-monooxygenase (Photinus pyralis), P08659 | purified FLuc, Km substrates, luminescence inhibition | Potency, µM (series often up to 57.5 µM), usual class: inhibitors | hit rate 6.9% among 360,000; note: nearly all actives have a fitted effect of over 55% in size
Target sequence (P08659 whole entry, looked up): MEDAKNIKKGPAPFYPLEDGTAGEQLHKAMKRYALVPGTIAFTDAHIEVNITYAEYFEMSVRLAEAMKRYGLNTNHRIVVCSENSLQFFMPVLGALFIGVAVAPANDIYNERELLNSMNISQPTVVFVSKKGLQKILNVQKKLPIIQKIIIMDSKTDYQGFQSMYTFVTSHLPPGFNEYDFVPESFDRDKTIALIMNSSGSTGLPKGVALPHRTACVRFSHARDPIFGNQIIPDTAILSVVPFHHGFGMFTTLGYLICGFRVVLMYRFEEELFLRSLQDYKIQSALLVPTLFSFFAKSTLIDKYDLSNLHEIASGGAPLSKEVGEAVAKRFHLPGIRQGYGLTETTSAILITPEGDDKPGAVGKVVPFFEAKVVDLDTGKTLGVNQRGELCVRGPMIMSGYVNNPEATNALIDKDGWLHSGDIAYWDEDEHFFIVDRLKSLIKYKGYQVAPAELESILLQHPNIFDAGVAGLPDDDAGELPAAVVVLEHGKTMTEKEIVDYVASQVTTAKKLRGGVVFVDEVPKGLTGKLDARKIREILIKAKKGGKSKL
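Purified P. pyralis luciferase (10nM final) with 10uM D-luciferin and 10uM ATP (Km levels) in 50mM Tris acetate pH 7.5, 10mM Mg acetate, 0.01% Tween-20, 0.05% BSA; qHTS 6-point titration, ~60 µM downward; luminescence read.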
Rab9 prom act – qHTS Assay for Rab9 Promoter Activators | hit rate 2.8% among 320,000 | Potency, µM (top dose mostly 9.22 µM), actives largely listed as activators | Huh7 Rab9 promoter-luciferase reporter, luminescence, 24 h | AID 485297, 2010; note: nearly all actives have a fitted effect of over 60% in size
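Stable Rab9-luc Huh7, 1500 cells/well, 2 h settle; cmpd in DMSO, 24 h, 37 °C/5% CO2; luciferase reagent 10 min RT; luminescence.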
NPC1 prom act – qHTS Assay for NPC1 Promoter Activators; Huh7 NPC1 promoter luciferase reporter, 24 h; Potency, µM (top dose mostly 9.22 µM), hits mostly activators; AID 485313, 2010; hit rate 2.4% among 320,000; note: nearly all actives have a fitted effect of over 60% in size
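Huh7 reporter cells (NPC1 promoter driving luciferase) are dosed with compound for 24 h at 37 °C, 5% CO2; luciferase detection reagent is then added and luminescence measured after 10 min at ambient temperature.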
Hits are given with their value; – = inactive; ? = inconclusive; · = no result shown; [ ] = remark or other dose. Calls come from the whole dose curve; as a rule, active = well fitted curve in the direction sought with a large enough effect; inconclusive = small, poorly fitted or top-dose-only effect, or another doubt; inactive = no such curve, though single readings can be large; an effect the other way counts as inactive or inconclusive.

SMILES	SMN2 splice up	ELG1 DNA repair	ELG1 genotoxic	FLuc modulator	Rab9 prom act	NPC1 prom act
Cc1c(/C(O)=C2/C(=O)C(=O)N(CCN3CCOCC3)C2c2cccs2)cnn1-c1ccccc1 (stereo not given)	?	?	1.8µM	9.5µM	1.3µM	4.5µM
O=C(O)C(=O)/C(=C\c1ccc(Cl)cc1)c1ccc2ccccc2n1	13µM	?	?	?	–	–
C=CCNC(=O)N1CCCC(N2CCN(c3ccccc3OC)CC2)C1 (stereo not given)	·	–	–	–	–	–
COc1cc(NC(=O)c2cc3c(C)nc4ccccc4c3o2)cc(OC)c1OC	–	7.3µM	–	–	–	–
CCOC(=O)N1CCN(S(=O)(=O)N2CCCC(C(=O)NCc3ccc(OC)cc3)C2)CC1 (stereo not given)	·	–	–	–	–	–
O=C(Nc1ccc2nc(-c3cccnc3)[nH]c2c1)C12CC3CC(CC(C3)C1)C2	–	–	–	10.7µM	–	–
Cn1cccc1C(=O)OCC(=O)Nc1ccc2c(c1)OCO2	?	?	?	17µM	2.8µM	3.5µM
Brc1ccc2ncnc(NCc3ccco3)c2c1	–	8.2µM	–	–	–	–
O=C(CSc1nc(-c2ccccc2)cc(C(F)(F)F)n1)c1cccc([N+](=O)[O-])c1	–	18µM	–	–	–	–
CCOC(=O)c1sc(-c2ccc(C(F)(F)F)cc2)nc1O	·	–	–	?	–	–
COc1ccc(-c2cc(C(=O)N3CCN(c4ccccc4O)CC3)c3ccccc3n2)cc1	·	–	–	0.67µM	2µM	3.2µM
O=C(Nc1ccc(NC(=O)C2CCCCC2)nc1)c1ccccn1	22µM	?	?	17µM	3.5µM	?
COc1ccc2c(C)c(CC(=O)NCc3ccccc3Cl)c(=O)oc2c1OC	–	·	·	–	·	·
CCCN1C(=O)C2(c3ccccc31)c1c(oc3cc(C)c(C)cc3c1=O)C(=O)N2CCCOC (stereo not given)	–	·	·	–	·	·
Cc1ccccc1Nc1oc(-c2ccccc2)nc1-c1cccs1	–	·	·	·	·	·
Cc1cc(S(=O)(=O)N(Cc2ccc(C(C)C)cc2)CC2CCCO2)ccc1-n1cnnn1 (stereo not given)	–	16.4µM	–	–	–	–
Nc1ccc(N2CCN(c3ccc(F)cc3)CC2)cc1	–	6.51µM	–	–	–	–
O=C(NNC(=S)Nc1ccccc1)c1ccc(O)cc1	·	?	?	?	3.5µM	3.5µM
N#C/C(=C\c1c(N(Cc2ccccc2)Cc2ccccc2)nc2ccccn2c1=O)C(N)=O	–	16.4µM	–	–	–	–
CC(OC(=O)C1CC1)C(=O)Nc1cccc(S(=O)(=O)N2CCOCC2)c1 (stereo not given)	·	–	–	·	·	·
Oc1c(CN2CCc3ccccc3C2)cc(Cl)c2cccnc12	–	?	–	–	–	–
CC1(C)CC2C1CC[C@]1(C)CCC3C(C(=O)O)CC(=O)O[C@]32C1 (stereo not given in full)	–	·	·	·	·	·
Nc1c(C(=O)Nc2ccc3c(c2)OCCO3)nnn1Cc1cccc(Br)c1	·	?	–	?	3.98µM	?
Cc1cccc(OCC2=NS(=O)(=O)c3ccccc3N2)c1	–	–	–	19µM	–	–
Cc1cc(S(=O)(=O)N(Cc2ccc(F)cc2)CC2CCCO2)ccc1-n1cnnn1 (stereo not given)	–	–	–	–	–	–
SMILES	SMN2 splice up	ELG1 DNA repair	ELG1 genotoxic	FLuc modulator	Rab9 prom act	NPC1 prom act
CCc1ccc(-c2cc(C(=O)NCCCn3ccnc3)c3ccccc3n2)s1	–	?	?	4.8µM	–	–
COc1ccccc1Nc1nc(C2(C)CCC(=O)O2)cs1 (stereo not given)	–	?	–	15µM	–	–
CCN(CC)S(=O)(=O)c1cccc(C(=O)N/N=C/c2c(C)nn(-c3ccccc3)c2Cl)c1	–	–	–	–	–	–
Nc1ccc(Cl)c(-c2nc3ncccc3o2)c1	?	?	–	?	–	–
C=CCn1c(C)nnc1SCC(=O)N1CCN(S(=O)(=O)c2ccccc2)CC1	·	–	–	–	–	–
COC(=O)C[C@H]1c2ccccc2C2=C(C[C@@H](C)[C@H]3C(=O)N(c4ccccc4)C(=O)[C@@H]23)N1C(=O)OC	–[9.22 µM]	·	·	·	·	·
COc1ccccc1CNc1ncccc1[N+](=O)[O-]	·	–	–	–	–	–
CCC(CC)C(=O)Nc1nnc(SCC(=O)NC(C)(C)C)s1	–	–	–	–	–	–
Cc1nn(-c2ccccc2)c(Cl)c1/C=N/NC(=O)OC(C)(C)C	17.8µM	?	–	15.1µM	2µM	2.82µM
CC(=O)c1nc2ccccc2n1CCc1ccccc1	–	–	–	–	–	–
Cc1cccc(C(=O)c2c(N)sc3c2CCCC3)c1	·	–	–	–	–	–
Cc1ccc(/C=c2\s/c(=C(/C#N)C(=O)N3CCCC3)n(Cc3ccco3)c2=O)s1	–	13µM	–	–	–	–
Clc1ccc(CSc2ncn[nH]2)cc1	–	–	–	–	–	–
Cc1ccc(-c2nc3ccccc3[nH]2)cc1NC(=O)c1ccco1	·	–	–	15.1µM	–	–
COc1cc(/C=C2\C(=O)N(c3ccccc3)N=C2C)ccc1Oc1ccc([N+](=O)[O-])cc1[N+](=O)[O-]	–	?	–	?	–	–

Screens (PubChem)
